Experiments:
Experiment in all cases: log2 ratio of Biotin-Ahx-Ub-VS probe labelling (fragment/DMSO); higher = less target engagement (more negative = stronger competition), active = hit call of the paper (q ≤ 0.05, log2 ratio ≤ -1)
Details in all cases: compound concentration: 200 uM; treatment time: 3 h
USP19 = target: T1, USP19 (UniProt O94966)
T1 sequence (whole entry): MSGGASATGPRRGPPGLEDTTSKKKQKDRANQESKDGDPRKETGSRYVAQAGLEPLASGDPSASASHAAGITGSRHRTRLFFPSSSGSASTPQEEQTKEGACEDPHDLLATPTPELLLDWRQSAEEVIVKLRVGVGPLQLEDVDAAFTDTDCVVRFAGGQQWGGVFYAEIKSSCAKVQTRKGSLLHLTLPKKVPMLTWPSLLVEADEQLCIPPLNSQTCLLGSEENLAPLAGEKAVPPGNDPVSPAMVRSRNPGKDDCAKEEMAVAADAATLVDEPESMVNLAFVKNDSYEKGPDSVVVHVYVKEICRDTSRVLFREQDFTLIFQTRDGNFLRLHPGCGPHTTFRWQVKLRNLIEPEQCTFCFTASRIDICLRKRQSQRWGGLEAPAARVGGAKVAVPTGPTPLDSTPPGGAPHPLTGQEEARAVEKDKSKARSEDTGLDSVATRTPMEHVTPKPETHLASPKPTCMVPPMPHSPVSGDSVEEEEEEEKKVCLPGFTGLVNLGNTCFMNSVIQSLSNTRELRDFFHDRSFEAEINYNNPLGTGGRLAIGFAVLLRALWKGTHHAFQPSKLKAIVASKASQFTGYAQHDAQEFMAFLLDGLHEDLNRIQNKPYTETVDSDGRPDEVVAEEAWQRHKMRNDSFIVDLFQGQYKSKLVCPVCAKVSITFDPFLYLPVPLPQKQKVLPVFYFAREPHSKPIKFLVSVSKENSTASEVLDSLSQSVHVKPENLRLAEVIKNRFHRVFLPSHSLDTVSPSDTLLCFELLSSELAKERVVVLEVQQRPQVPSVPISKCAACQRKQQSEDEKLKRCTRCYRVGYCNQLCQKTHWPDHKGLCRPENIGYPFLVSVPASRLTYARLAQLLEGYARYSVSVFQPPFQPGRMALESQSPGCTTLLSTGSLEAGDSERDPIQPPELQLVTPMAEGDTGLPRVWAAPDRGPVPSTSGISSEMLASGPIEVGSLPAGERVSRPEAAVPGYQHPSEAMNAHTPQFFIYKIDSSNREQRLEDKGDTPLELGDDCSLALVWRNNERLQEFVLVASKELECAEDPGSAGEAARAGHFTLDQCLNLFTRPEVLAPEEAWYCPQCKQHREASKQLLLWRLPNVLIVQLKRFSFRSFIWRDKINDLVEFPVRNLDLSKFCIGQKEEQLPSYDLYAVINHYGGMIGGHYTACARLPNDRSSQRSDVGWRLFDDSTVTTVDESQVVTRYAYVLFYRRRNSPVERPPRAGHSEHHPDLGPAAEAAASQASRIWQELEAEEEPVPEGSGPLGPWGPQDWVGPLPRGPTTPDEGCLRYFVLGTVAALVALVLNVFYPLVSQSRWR
In short: (§1)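 HEK293T lysate in Tris/CHAPS/IGEPAL buffer with protease inhibitors (495 µg per sample) was given fragment at 200 µM or vehicle for 3 h, in triplicate. It then received Biotin-Ahx-Ub-VS at 0.5 µM final for 1 h. Labelled DUBs were NeutrAvidin-enriched, digested with LysC and trypsin, and run by diaPASEF LC-MS/MS. Values are average log2 fragment/vehicle ratios by unpaired t-test on global-median-normalised Spectronaut quantities of proteins with ≥2 unique peptides.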

USP24 = USP24 (UniProt Q9UPU5)
In short: as §1

USP25 = target: T2, USP25 (UniProt Q9UHP3)
T2 sequence (whole entry): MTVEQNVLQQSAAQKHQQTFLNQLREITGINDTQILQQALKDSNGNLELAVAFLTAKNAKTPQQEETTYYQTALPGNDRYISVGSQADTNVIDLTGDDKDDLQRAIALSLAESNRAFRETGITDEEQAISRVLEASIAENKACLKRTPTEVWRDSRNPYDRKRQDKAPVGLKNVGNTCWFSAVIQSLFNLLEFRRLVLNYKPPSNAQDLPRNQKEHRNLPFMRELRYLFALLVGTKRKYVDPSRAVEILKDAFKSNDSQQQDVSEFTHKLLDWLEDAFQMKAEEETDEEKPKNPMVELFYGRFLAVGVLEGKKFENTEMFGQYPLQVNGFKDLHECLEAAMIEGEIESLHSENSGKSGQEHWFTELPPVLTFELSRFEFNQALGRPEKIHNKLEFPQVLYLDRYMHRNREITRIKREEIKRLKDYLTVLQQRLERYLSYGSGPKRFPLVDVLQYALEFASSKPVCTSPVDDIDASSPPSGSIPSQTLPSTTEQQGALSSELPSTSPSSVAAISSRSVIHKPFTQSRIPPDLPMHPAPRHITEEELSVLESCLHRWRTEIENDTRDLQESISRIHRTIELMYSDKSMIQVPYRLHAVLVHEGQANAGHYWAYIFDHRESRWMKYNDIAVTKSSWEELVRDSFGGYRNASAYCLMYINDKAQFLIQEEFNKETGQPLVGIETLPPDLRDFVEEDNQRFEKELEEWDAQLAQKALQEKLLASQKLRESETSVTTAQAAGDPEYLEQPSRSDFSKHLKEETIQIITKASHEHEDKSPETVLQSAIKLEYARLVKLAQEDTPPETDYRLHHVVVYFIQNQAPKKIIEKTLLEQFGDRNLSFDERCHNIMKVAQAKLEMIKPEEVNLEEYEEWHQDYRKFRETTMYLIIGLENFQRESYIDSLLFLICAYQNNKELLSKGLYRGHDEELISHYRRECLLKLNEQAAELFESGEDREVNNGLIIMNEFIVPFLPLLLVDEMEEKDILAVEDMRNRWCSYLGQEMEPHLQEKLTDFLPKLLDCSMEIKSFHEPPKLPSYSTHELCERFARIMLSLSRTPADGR
In short: as §1

USP28 = target: T3, USP28 (UniProt Q96RU2)
T3 sequence (whole entry): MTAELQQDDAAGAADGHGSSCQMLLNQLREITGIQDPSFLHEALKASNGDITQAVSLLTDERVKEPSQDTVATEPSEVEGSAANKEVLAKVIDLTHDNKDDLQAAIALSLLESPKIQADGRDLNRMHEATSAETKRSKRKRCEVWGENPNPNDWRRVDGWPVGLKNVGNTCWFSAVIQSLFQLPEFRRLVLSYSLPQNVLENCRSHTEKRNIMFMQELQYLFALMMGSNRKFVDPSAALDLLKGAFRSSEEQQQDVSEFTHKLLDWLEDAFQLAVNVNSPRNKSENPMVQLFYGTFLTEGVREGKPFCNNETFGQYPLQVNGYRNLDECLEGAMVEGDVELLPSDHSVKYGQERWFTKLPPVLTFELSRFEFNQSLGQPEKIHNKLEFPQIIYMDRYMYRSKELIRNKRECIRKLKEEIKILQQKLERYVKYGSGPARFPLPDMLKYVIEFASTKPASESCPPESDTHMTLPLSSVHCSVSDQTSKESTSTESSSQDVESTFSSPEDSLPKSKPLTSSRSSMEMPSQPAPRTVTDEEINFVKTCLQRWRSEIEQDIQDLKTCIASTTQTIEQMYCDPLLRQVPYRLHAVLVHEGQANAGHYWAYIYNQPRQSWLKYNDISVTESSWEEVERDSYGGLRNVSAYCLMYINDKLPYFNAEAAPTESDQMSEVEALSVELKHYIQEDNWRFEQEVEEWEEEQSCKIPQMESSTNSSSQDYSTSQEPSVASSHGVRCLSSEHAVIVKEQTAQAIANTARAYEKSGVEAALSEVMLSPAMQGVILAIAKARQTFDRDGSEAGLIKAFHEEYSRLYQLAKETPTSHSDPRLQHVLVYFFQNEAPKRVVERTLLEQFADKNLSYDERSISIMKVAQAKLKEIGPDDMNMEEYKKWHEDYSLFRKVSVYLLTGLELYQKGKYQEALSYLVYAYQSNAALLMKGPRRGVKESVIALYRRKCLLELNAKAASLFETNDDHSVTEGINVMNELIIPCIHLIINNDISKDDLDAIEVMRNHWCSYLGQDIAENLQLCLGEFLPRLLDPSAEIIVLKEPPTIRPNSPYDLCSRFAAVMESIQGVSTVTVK
In short: as §1

Measured: log2 ratio of Biotin-Ahx-Ub-VS probe labelling

USP24, sequence (Q9UPU5 whole entry): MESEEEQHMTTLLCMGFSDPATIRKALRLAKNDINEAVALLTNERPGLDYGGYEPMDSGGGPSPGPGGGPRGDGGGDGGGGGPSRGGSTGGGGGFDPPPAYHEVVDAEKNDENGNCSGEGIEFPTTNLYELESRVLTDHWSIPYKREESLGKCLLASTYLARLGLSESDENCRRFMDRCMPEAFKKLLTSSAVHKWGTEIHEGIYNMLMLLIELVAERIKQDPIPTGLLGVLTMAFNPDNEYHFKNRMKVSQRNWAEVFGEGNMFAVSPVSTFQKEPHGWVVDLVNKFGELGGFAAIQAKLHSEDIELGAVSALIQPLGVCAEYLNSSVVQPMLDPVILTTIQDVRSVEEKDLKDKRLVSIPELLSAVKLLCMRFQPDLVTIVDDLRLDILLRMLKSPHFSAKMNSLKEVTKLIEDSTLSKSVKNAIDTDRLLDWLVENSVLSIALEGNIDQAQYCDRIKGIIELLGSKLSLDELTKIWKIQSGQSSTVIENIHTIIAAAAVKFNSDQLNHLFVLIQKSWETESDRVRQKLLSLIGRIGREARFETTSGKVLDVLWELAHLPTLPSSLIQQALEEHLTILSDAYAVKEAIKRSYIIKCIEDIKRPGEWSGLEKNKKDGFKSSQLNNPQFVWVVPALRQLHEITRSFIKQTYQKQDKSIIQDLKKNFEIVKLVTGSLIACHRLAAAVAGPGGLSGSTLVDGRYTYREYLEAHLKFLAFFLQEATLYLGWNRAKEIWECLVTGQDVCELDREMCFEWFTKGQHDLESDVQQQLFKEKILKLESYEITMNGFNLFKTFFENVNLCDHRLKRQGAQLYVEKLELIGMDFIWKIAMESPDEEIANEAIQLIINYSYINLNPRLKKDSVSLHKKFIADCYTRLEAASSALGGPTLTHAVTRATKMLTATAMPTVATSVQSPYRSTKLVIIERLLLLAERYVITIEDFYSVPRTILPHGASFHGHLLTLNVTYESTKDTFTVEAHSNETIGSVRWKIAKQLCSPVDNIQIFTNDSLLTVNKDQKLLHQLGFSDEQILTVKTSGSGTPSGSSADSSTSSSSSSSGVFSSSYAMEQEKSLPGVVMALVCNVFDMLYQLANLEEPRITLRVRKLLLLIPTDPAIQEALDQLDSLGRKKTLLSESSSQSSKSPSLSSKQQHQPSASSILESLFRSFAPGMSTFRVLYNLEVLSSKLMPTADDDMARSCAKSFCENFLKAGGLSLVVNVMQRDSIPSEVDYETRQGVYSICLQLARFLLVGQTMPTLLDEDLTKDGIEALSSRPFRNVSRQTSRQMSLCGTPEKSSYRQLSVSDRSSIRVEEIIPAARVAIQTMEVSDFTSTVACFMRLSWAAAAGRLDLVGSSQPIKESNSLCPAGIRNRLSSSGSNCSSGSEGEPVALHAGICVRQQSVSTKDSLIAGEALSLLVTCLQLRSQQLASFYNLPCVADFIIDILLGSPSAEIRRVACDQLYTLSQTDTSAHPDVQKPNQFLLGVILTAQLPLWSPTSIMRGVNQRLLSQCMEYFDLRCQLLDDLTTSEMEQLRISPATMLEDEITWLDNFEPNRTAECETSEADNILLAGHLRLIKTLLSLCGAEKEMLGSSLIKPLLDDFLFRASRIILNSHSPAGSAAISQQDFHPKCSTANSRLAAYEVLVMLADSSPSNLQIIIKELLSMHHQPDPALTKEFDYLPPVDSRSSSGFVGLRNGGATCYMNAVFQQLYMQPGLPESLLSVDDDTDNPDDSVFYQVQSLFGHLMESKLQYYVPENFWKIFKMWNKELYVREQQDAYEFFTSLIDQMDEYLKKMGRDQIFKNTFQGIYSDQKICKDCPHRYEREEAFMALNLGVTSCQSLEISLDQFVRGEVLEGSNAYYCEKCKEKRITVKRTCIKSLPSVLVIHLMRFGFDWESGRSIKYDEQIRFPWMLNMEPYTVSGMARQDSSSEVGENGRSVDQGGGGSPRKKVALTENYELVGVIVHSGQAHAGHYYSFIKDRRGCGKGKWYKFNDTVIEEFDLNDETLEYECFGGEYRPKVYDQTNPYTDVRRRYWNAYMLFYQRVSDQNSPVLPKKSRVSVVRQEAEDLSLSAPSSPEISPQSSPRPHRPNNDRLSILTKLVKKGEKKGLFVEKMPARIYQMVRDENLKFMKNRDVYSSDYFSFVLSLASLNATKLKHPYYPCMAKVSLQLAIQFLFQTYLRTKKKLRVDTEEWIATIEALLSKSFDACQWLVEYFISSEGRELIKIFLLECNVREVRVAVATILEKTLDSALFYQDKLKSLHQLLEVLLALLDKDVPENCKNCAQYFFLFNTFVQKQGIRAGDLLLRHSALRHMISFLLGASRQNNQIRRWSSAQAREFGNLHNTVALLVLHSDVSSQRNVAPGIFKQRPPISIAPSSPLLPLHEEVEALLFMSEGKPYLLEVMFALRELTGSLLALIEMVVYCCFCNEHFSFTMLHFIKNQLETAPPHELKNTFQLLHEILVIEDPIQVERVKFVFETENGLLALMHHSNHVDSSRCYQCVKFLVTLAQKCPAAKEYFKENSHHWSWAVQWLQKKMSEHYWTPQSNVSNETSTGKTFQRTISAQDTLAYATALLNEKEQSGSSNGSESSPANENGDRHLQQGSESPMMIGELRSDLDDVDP

COCC[C@@H](NC(=O)CCl)c1ccccc1
inactive: USP19 -0.0952 | USP24 -0.153 | USP25 -0.293 | USP28 -0.388

From the supplement of paper PMC11732987, “Enantioselective OTUD7B fragment discovery through chemoproteomics screening and high-throughput optimisation” (Communications Chemistry, 2025)
